Results reported in PubChem BioAssay (EPA / NIEHS).
The source made the active and inactive calls. Rule for the calls: active = hit-call score of the fitted dose curve at least 0.9, where 1 is the maximum; inactive = score below 0.9.

Assay: CCTE_Simmons_MITO_max_resp_rate: CCTE's HepG2 Seahorse XF Respirometric Screening Assay at Maximal Respiratory State [uncoupled], Simmons Lab (AID 2284002)
Details: actives raise or lower the signal
Description: CCTE_Simmons_MITO is cell-based, respirometric assay using HepG2 cells and a Seahorse XF Analyzer to measure oxygen consumption rates over four temporal phases spanning a total of 72 minutes: pre-injection (pre-treatment), basal (following test compound injection), maximal (following FCCP uncoupler injection), and inhibited (following rotenone/antimycin A injection)CCTE_Simmons_MITO_max_resp_rate is one of 4 assay components calculated from the CCTE_Simmons_MITO assay. It is designed to make measurements of maximal respiration using a form of respirometric reporter, as detected with […] signals by Seahorse XF96 technology. Data from the assay component CCTE_Simmons_MITO_max_resp_rate was analyzed at the endpoint, CCTE_Simmons_MITO_max_resp_rate_OCR, with bidirectional fitting relative to DMSO as the negative control and baseline of activity. Using a type of respirometric reporter, measures of maximal respiration for gain or loss-of-signal activity can be used to understand cellular oxygen consumption as it relates to cellular respiration. To generalize the intended target to other relatable targets, this assay endpoint is annotated to the mitochondria intended target family, where the subfamily is respiration.
Test chemicals were administered as a titrated series of 7 concentrations from 125 nM up to 100 uM [final] prior to kinetic endpoint detection at 6 minute intervals [3 min mix followed by 3 minutes measure] for 72 minutes. Three biological replicates of technical singles were run for every chemical concentration tested. Dimethylsulfoxide [DMSO] was used as the vehicle control. The electron transport chain inhibitor fenpyroximate was used as the positive control for decreased basal respiration and was administered as a titrated series of 6 concentrations from 250 nM up to 2.75 uM [final] with technical triplicates for the top concentration only. The uncoupler 2,4-dintirophenol was used as the positive control for increased basal respiration and was administered as a titrated series of 6 concentrations from 938 nM up to 40 uM [final] with technical triplicates for the top concentration only. A Seahorse XF Analzyer is required to measure the response.
In the case of `O=C1C2(Cl)C3(Cl)C4(Cl)C(Cl)(Cl)C5(Cl)C3(Cl)C1(Cl)C5(Cl)C24Cl` (stereo not drawn), the AC50 was 35.8 µM (active). For `CCC(C)(C)c1ccc(O)c(C(C)(C)CC)c1`, the AC50 was 78.2 µM (active). In the case of `CCOP(=S)(OCC)Oc1nc(Cl)c(Cl)cc1Cl`, the outcome was “inactive”. With `O=C(O)C(F)(F)C(F)(F)C(F)(F)C(F)(F)C(F)(F)C(F)(F)C(F)(F)C(F)(F)C(F)(F)C(F)(F)F` the outcome was “inactive”. In the case of `CCCCCCCCc1ccc(O)cc1`, the AC50 was 39.5 µM (active). With `CC(C)(c1ccccc1)c1ccc(O)c(C(C)(C)c2ccccc2)c1` the AC50 was 50 µM (active). In the case of `O=[N+]([O-])c1ccc(O)c([N+](=O)[O-])c1`, the outcome was “inactive”. With `CC(=O)[O][Hg][c]1ccccc1` the AC50 was 13.1 µM (active). With `O=C(Nc1ccc2[nH]ccc2c1)c1cc2cc(F)ccc2n1Cc1cccc(F)c1` the outcome was “inactive”. For `COc1cc(-c2ccc(N)c(OC)c2)ccc1N`, the outcome was “inactive”. In the case of `C=C(C)C(=O)[O][Sn]([CH2]CCC)([CH2]CCC)[CH2]CCC`, the AC50 was 5.4 µM (active). With `C[C@]12CCC(=O)C[C@@H]1CC[C@@H]1[C@@H]2CC[C@]2(C)[C@@H](O)CC[C@@H]12` the outcome was “inactive”. For `CC(C)(C)CC(C)(C)c1ccc(O)cc1`, the AC50 was 27.7 µM (active).
